# The panel holds about 83,000 compounds, 20% with a hit somewhere; the sample as a whole holds those more often.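 Results are percent growth after 48 hours of single-concentration exposure. 100 means growth as in untreated cells, lower positive values show inhibition; negative values down to -100 show cell death.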 Values without a mark were called inactive. Activity calls are given as the source filed them. How the source made its calls: active means growth percent below 10; inactive means the rest.
# Legend:
# Assay in all cases: NCI-60 one-dose screen, 48 h (100 = growth as untreated, 0 = no growth, -100 = all killed)
# [1] = test system: NCI-H23 lung; conditions: 10 µM unless noted
# [2] = test system: NCI-H226 lung; conditions: 10 µM unless noted
# [3] = test system: NCI-H322M lung; conditions: 10 µM unless noted
# [4] = test system: NCI-H460 lung; conditions: 10 µM unless noted
# [5] = test system: HOP-92 NSCLC; conditions: 10 µM unless noted
# [6] = test system: A549/ATCC NSCLC; conditions: 10 µM unless noted
# [7] = test system: 786-0 renal; conditions: 10 µM unless noted
# [8] = test system: COLO 205 colon; conditions: 10 µM unless noted
# [9] = test system: NCI-H522 lung; conditions: 10 µM
Compound,growth [1],growth [2],growth [3],growth [4],growth [5],growth [6],growth [7],growth [8],growth [9]
NS(=O)(=O)c1ccc(-n2nc(-c3ccc(Br)cc3)ccc2=O)cc1,61.3% [100 µM],79.5% [100 µM],87.7% [100 µM],67.2% [100 µM],-30.5% [100 µM] (active),58% [100 µM],46.7% [100 µM],80.2% [100 µM],–
N#CSCC1CC(O)(c2ccccc2)C(c2ccccc2)C(c2ccc(Cl)cc2)O1 (stereo not given),-78.6% (active),19.7%,52.3%,-68.7% (active),-29.6% (active),-53.7% (active),-74.3% (active),-98.3% (active),–
N#Cc1ccccc1C#Cc1ccccc1C#Cc1ccc(OCCCCCCOc2ccc(C#Cc3ccccc3C#Cc3ccccc3C#N)cc2)cc1,99.4%,102%,105%,116%,91.6%,94%,98.4%,119%,–
CCCCCCCCCCCCC1CCCC(C)C1 (stereo not given),105%,99.8%,95%,101%,69.1%,93.1%,92.3%,98.1%,–
N#Cc1ncc(-c2ccc(C(F)(F)F)cc2)c(NC2CCCCCC2)n1,29.9%,35.1%,78.2%,29.8%,-22.6% (active),–,37.9%,7.19% (active),-4.74% (active)

# Source: PubChem BioAssay (NCI)
